Measurements taken from PubChem BioAssay.

Columns and labels:
[1] = system: Botulinum neurotoxin type F light chain protease (Clostridium botulinum); assay: Clostridium botulinum type F light chain protease inhibitors, microsphere substrate cleavage, validation (AID 588459); settings: multiplex microsphere protease substrate cleavage assay, flow cytometry; at 10 µM; hits give high values
[2] = target: Botulinum neurotoxin type A (Clostridium botulinum) (UniProt P0DPI0); assay: BoNT/A light chain protease inhibitors, biochemical, multiplex microsphere flow cytometry, validation set (AID 588460); settings: at 10 µM, hits give high values
[3] = target: Lethal factor (Bacillus anthracis) (UniProt P15917); assay: Bacillus anthracis lethal factor inhibition, microsphere flow cytometry protease assay, validation at 10 µM (AID 588461); settings: multiplex microsphere protease cleavage assay, hits give high values

Measured: inhibition

CC(=O)OCC#CCSc1nc2ccccc2n1C
inactive: [1] 0.7% | [2] -0.6% | [3] -1.5%

CCC(C)NCCOc1ccccc1C (stereo unspecified)
inactive: [1] 1.2% | [2] -0.1% | [3] 5.2%

Nc1nnc(CSCc2ccc(Cl)cc2Cl)s1
inactive: [1] 0.7% | [2] -0.6% | [3] 6.8%

Cc1ccc(O)c(CCc2ccccc2)n1
inactive: [1] 1.3% | [2] 0.5% | [3] -5.5%

C(=C/c1nccc2c1[nH]c1ccccc12)/c1ccc2c(c1)OCO2
inactive: [1] 3.2% | [2] 6.7% | [3] -1.4%

CCOC(=O)C1=C2c3ccc4ccccc4c3CC(C)(C)N2C(=O)C1=O
inactive: [1] 2.7% | [2] 1.7% | [3] -4.6%

CCOC(=O)c1cc2cc3ccccc3cc2[nH]1
inactive: [1] 3.4% | [2] -0.1% | [3] 5.8%

CCCN(CCC)C(=O)C(CCC(=O)O)NC(=O)c1ccccc1 (stereo unspecified)
inactive: [1] 0.5% | [2] -0.3% | [3] 8.6%

CO[C@@H]1O[C@@H]2COC(c3ccccc3)O[C@@H]2[C@@H](OC)[C@@H]1O (stereo partly specified)
inactive: [1] 1.6% | [2] -0.6% | [3] 2.5%

CN1CCC(=C2c3ccccc3C=Cc3ccccc32)CC1
inactive: [1] -1.3% | [2] -1.2% | [3] -8.4%

COc1ccc(C(Cl)=C(c2ccc(OC)cc2)c2ccc(OC)cc2)cc1
inactive: [1] 1.5% | [2] -0.6% | [3] -1.1%

Cc1ccc(S(=O)(=O)Nc2ccc(S(=O)(=O)Nc3cc(C)nc(C)n3)cc2)cc1
inactive: [1] -1.8% | [2] 0.6% | [3] 0.7%

CC(C)[C@H](NC(=O)[C@@H]1CSCN1C(=O)OC(C)(C)C)C(=O)NCC1CCC(C(=O)O)CC1 (stereo partly specified)
inactive: [1] -1.3% | [2] -1.5% | [3] -2.2%

Cc1cc(C(C)(C)C)c(O)c(C)c1CC1=NCCN1
inactive: [1] 0.7% | [2] -1.1% | [3] 3.7%

COC(=O)c1[nH]c2ccccc2c1NC(=O)CN1CCN(C/C=C/c2ccccc2)CC1
inactive: [1] -2.6% | [2] -1.4% | [3] -4.7%

COc1ccc(OC)c(S(=O)(=O)N2CCCc3ccccc32)c1
inactive: [1] -4.6% | [2] -0.4% | [3] -0.9%

O=C(NCCNc1ccc(Cl)cc1[N+](=O)[O-])c1cccnc1
inactive: [1] 0.4% | [2] -1.2% | [3] 2%
